# Values without a mark were called inactive. Inconclusive results are not listed. The source made the active and inactive calls. Unless noted, calls follow the shape of the dose curve; as a rule, active = well fitted curve in either direction with a large enough effect (not every such curve was filed as active); inconclusive = small, poorly fitted or top-dose-only effect, or another doubt; inactive = flat fitted curve, though single readings scatter.
# Experiments:
# [1] = target: Lysosomal acid glucosylceramidase (Homo sapiens) (UniProt P04062); test: Glucocerebrosidase-p2 (AID 348; in the data active = potency below about 10 µM; also: potency is read from the fitted curve at half-maximal effect); conditions: purified GBA, blue fluorogenic substrate, 40 min
# How it was run: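 Compounds titrated from 0.6 nM upwards against 0.2 nM enzyme in pH 5.9 citric acid/KH2PO4, taurocholate, tween-20; blue fluorogenic substrate 80 uM, 40 min room temperature, stopped and read Ex 365/Em 440 for AC50.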
# [2] = AP1 Signaling Pathway (AID 357); conditions: ME-180 AP-1-bla reporter, EGF-induced, beta-lactamase ratio, 5 h; at 7.69 µM (top of the series) unless noted; also: % is scaled to controls: 0 for no effect and ±100 for the full control effect
# How it was run: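 ME-180 cells with beta-lactamase reporter under AP-1 response element, stimulated with EC50 EGF; compounds tested in titration series, 5 h at 37 °C. CCF4 substrate added 2.5 h at room temperature; 460/530 nm emission ratio gave %activity and AC50.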
# [3] = target: Cytochrome P450 1A2 (Homo sapiens) (UniProt P05177); test: p450-cyp1a2 (AID 410; calls by dose curve; also: potency is read from the fitted curve at half-maximal effect;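 as to activity change, negative = inhibition: -100% = full effect of reference inhibitor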); conditions: recombinant CYP1A2, luciferin-ME demethylation, luminescence; series mostly up to 11.4 µM
# How it was run: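 Human CYP1A2 (20nM) demethylated Luciferin-ME at its Km (100uM) in 100mM KPO4. After 10 min compound preincubation, NADPH regeneration ran the reaction 60 min at room temperature. Luciferin was read by luminescence, normalized to 57 uM furafylline.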
# [4] = NFAT Signaling Pathway (AID 444); conditions: Jurkat NFAT-bla M1, carbachol, beta-lactamase ratio, 5 h; at 7.69 µM (top of the series) unless noted;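 also: carbachol stimulus at about its EC50 of 1 µM final; % is scaled to controls: 0 for no effect and ±100 for the full control effect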
# How it was run: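 Jurkat cells carrying an NFAT-driven β-lactamase reporter and co-transfected muscarinic M1 receptor were treated with compound plus carbachol (1 uM final, an EC50 level) for 5 h at 37 °C. CCF4 loading followed for 1 h at RT; 460/530 nm ratio gave %activity.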
# [5] = Stat Signaling Pathway (AID 446); conditions: ME-180 SIE beta-lactamase reporter, IL-6 stimulated, 5 h; at 7.69 µM (top of the series) unless noted;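 also: ME-180 cervical cancer cells given 40 pM IL-6 alongside compound; SIE-controlled beta-lactamase reporter measured as 460/530 nm FRET emission ratio; % is scaled to controls: 0 for no effect and ±100 for the full control effect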
# How it was run: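 IL-6/STAT signaling read in ME-180 cells via an SIE beta-lactamase reporter. Stimulus was 40 pM IL-6 (its AC50) for 5 hrs, so both activation and inhibition register.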
# [6] = target: Glucocorticoid receptor (Homo sapiens) (UniProt P04150); test: GR-EFC Redistribution (AID 451; calls by dose curve; also: potency is read from the fitted curve at half-maximal effect); conditions: CHO-K1 GR-EFC translocation, beta-gal luminescence, 2 h
# How it was run: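 CHO-K1 cells stably expressing nuclear-localized β-gal enzyme acceptor and GR fused C-terminally to the enzyme donor fragment; ligand-driven nuclear translocation restores β-gal by complementation. Compounds titrated up to 46 uM final, 2 h at 37 °C; luminescence read.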
# [7] = target: Mitogen-activated protein kinase 10 (Mus musculus) (UniProt Q61831); test: JNK3 AlphaScreen Assay (AID 530); conditions: JNK3 lysate, c-Jun phosphorylation; series mostly up to 11.4 µM;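 also: kinase came from lysate of stimulated human HepG2 cells; signal reports phosphorylation of biotinylated GST-cJun 1-79 at Ser73 with 10 µM ATP; % is scaled to controls: 0 for no effect and ±100 for the full control effect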
# How it was run: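 JNK3 came from HepG2 lysates pre-activated with IL-1beta and TNF-alpha and phosphorylated biotinylated GST-cJun (1-79) at 10 uM ATP, pH 7.6, room temperature. Compounds were titrated. AlphaScreen signal used anti-phospho-cJun (Ser73) antibody.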
# [8] = target: 3',5'-cyclic-AMP phosphodiesterase 4B (Homo sapiens) (UniProt Q07343); test: qHTS Assay for Inhibitors of PDE-IV (AID 607; active = well fitted activation curve with a large enough effect in the main read-out, with a control signal flat, not every such curve was filed as active; also: % of control where 0% means no effect); conditions: HEK293 ACTOne CNG channel cells, membrane potential fluorescence; series mostly up to 22.9 µM
# How it was run: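 Live HEK293 cells with a modified cyclic nucleotide-gated (CNG) channel report intracellular cAMP via membrane-potential dye fluorescence (ex 535/em 590 nm). Endogenous PDE-IV was targeted. Compounds were tested at up to 22.9 uM final; RO 20-1724 100 uM served as control.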
# [9] = target: Cytochrome P450 3A4 (Homo sapiens) (UniProt P08684); test: qHTS Assay for Activators of Cytochrome P450 3A4 (AID 885; active = well fitted curve in the direction sought with a large enough effect; an effect the other way counts as inactive or inconclusive; also: nearly all actives have a fitted effect of over 65% in size); conditions: recombinant CYP3A4, Luciferin-PPXE luminescence, 60 min; series mostly up to 11.4 µM
# How it was run: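 Quantitative HTS format: compounds preincubated with 20nM human CYP3A4 and Luciferin-PPXE substrate at KM, reaction started by NADPH regeneration, stopped after 60 min, luciferase luminescence read 20 min later.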
# [10] = target: Glucocorticoid receptor (Homo sapiens) (UniProt P04150); test: GR-GFP Redistribution (AID 450;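 active = compounds whose dose series gives a full or clear partial fitted curve of increased nuclear translocation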; also: potency is read from the fitted curve at half-maximal effect); conditions: U2OS GR-GFP nuclear translocation, laser cytometry, 2 h
# [11] = target: Cytochrome P450 2D6 (Homo sapiens) (UniProt P10635); test: qHTS Assay for Inhibitors and Substrates of Cytochrome P450 2D6 (AID 891; active = well fitted curve in the direction sought with a large enough effect; an effect the other way counts as inactive or inconclusive; also: potency is read from the fitted curve at half-maximal effect; nearly all actives have a fitted effect of over 60% in size); conditions: recombinant CYP2D6, luciferin-ME EGE luminescence; series mostly up to 11.4 µM
# How it was run: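 Human CYP2D6 (5 nM) with 30 uM Luciferin-ME EGE (at Km) in 100 mM KPO4, compound preincubated 10 min, then NADPH regeneration system for 60 min at room temperature. Luciferin read by luminescence; normalized to 1.43 uM quinidine.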
# [12] = qHTS Assay for Identification of Small Molecule Agonists for Hypoxia Response Element Signaling Pathway (AID 914; active = well fitted activation curve with a large enough effect in the signal ratio, with a control signal flat, not every such curve was filed as active; the % refers to the signal ratio; also: % of control where 0% means no effect); conditions: ME-180 (cervical carcinoma) HRE-bla reporter, beta-lactamase ratio, CoCl2, 17 h; activation: active compounds read high
# How it was run: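 Cells were plated overnight, pin-dosed with compound in a titration series, co-stimulated with EC50 CoCl2 and incubated 17 hours at 37 degrees Celsius. CCF4 substrate was then loaded, and AC50 values came from the 460nm/530nm ratio.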
# [13] = target: Cytochrome P450 3A4 (Homo sapiens) (UniProt P08684); test: qHTS Assay for Inhibitors and Substrates of Cytochrome P450 3A4 (AID 884; active = well fitted curve in the direction sought with a large enough effect; an effect the other way counts as inactive or inconclusive; also: % is scaled to controls: 0 for no effect and ±100 for the full control effect; nearly all actives have a fitted effect of over 50% in size); conditions: recombinant CYP3A4, Luciferin-PPXE luminescence; series mostly up to 57.1 µM
# How it was run: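 20 nM human CYP3A4 with 25 uM Luciferin-PPXE (at KM) in 200 mM KPO4, preincubated 10 min with compound; NADPH regeneration started a 60 min RT reaction. Luciferin detected by luminescence, normalized to 57 uM ketoconazole as full inhibition.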
# [14] = target: ATP-dependent 6-phosphofructokinase (Trypanosoma brucei brucei) (UniProt O15648); test: qHTS Assay to Find Inhibitors of T. brucei phosphofructokinase: hit validation (AID 492961; active = well fitted curve in the direction sought with a large enough effect; an effect the other way counts as inactive or inconclusive); conditions: T. brucei PFK, ADP-Glo luminescence; series mostly up to 51.4 µM
# How it was run: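 PFK 1.25 nM, F6P 0.5 mM, ATP 0.1 mM, MgCl2 5 mM, 0.1 M TEA pH 8.0, Tween20 0.01%, BSA 0.1%; 45 min RT. ADP-Glo two-step detection, luminescence. qHTS titration; curve fitting with curve-class categorization.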
# [15] = qHTS profiling for inhibitors of Plasmodium falciparum proliferation (AID 504749; active = well fitted curve in the direction sought with a large enough effect; an effect the other way counts as inactive or inconclusive;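 also: 0% = DMSO vehicle and full inhibition = artemisinin control; nearly all actives have a fitted effect of over 60% in size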); conditions: P. falciparum in erythrocytes, SYBR Green DNA, 72 h, at 28.7 µM (top of the series)
# How it was run: (§1)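 P. falciparum-infected erythrocytes (0.3% parasitemia, 2.5% hematocrit final) were exposed to compounds for 72 h at 37 C in 5% CO2, then lysed with SYBR Green buffer overnight at room temperature; parasite DNA fluorescence was normalized to artemisinin and DMSO controls.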
# CP192 = test: as above; conditions: P. falciparum in erythrocytes, SYBR Green DNA, 72 h; series mostly up to 28.7 µM
# How it was run: as §1
# CP203 = test: as above; conditions: P. falciparum in erythrocytes, SYBR Green DNA, 72 h; series mostly up to 28.7 µM
# How it was run: as §1
# W2 = test: as above; conditions: P. falciparum in erythrocytes, SYBR Green DNA, 72 h; series mostly up to 28.7 µM
# How it was run: as §1
# Sequence of Glucocorticoid receptor (Homo sapiens) (P04150 whole entry, looked up, the tested form may be a part): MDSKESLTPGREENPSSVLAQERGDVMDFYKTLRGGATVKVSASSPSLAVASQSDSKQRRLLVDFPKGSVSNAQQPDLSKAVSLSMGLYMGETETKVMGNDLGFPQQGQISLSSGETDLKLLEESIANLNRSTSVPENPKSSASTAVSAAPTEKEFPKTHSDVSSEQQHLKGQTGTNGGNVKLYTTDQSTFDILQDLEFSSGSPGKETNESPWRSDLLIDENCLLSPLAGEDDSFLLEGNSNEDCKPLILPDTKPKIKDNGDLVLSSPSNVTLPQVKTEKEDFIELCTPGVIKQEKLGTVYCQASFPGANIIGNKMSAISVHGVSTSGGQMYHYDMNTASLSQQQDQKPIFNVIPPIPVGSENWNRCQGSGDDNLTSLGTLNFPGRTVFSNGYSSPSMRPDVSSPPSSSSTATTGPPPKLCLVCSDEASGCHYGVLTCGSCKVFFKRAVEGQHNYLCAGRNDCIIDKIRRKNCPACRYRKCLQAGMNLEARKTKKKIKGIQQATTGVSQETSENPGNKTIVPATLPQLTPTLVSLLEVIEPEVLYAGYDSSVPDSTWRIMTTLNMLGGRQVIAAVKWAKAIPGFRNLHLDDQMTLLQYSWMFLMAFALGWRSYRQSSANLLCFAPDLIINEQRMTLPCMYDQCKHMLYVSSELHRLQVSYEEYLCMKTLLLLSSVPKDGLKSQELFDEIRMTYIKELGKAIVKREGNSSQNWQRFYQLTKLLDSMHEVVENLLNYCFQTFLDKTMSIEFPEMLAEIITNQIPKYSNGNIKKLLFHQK
# Sequence of Cytochrome P450 3A4 (Homo sapiens) (P08684 whole entry, looked up): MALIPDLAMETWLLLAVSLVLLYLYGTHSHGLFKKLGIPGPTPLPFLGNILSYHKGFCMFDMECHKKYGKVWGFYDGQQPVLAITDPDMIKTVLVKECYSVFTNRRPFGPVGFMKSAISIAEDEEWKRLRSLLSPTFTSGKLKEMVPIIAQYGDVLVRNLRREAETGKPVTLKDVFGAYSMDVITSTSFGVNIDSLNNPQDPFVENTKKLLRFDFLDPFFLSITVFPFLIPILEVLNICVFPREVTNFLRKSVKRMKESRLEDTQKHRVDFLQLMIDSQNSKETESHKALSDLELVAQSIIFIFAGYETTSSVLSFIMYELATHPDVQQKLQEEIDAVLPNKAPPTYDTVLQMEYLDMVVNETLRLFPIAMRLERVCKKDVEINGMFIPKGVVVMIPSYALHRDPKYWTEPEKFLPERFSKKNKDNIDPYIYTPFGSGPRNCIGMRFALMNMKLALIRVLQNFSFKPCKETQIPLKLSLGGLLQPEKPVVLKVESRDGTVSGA
# Sequence of Cytochrome P450 1A2 (Homo sapiens) (P05177 whole entry, looked up): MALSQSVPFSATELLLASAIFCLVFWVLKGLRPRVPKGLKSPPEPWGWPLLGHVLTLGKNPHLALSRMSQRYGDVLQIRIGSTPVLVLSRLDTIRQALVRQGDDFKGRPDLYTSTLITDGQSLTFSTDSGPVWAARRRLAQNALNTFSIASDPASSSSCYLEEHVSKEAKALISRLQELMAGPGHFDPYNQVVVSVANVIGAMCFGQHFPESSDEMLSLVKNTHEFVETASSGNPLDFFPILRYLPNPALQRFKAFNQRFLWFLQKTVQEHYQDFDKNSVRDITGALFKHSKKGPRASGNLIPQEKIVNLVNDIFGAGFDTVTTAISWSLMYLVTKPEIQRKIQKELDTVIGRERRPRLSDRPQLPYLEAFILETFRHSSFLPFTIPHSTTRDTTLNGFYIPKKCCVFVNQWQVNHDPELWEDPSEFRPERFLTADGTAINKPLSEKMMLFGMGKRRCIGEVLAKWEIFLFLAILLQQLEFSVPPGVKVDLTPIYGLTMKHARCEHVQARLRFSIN
# Sequence of Lysosomal acid glucosylceramidase (Homo sapiens) (P04062 whole entry, looked up): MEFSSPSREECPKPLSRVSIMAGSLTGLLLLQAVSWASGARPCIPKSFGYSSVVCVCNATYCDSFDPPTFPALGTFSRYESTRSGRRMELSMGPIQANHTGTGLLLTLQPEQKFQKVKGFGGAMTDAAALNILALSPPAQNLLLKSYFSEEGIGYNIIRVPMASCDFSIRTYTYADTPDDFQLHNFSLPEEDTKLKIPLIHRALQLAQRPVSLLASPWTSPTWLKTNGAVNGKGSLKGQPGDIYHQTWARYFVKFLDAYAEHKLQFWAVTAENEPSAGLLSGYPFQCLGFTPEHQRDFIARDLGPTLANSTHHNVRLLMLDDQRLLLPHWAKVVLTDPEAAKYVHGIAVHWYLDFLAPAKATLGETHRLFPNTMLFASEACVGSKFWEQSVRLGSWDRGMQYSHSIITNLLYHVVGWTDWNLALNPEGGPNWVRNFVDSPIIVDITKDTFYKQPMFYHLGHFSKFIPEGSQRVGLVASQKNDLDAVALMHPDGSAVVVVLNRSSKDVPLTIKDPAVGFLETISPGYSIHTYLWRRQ
# Sequence of 3',5'-cyclic-AMP phosphodiesterase 4B (Homo sapiens) (Q07343 whole entry, looked up): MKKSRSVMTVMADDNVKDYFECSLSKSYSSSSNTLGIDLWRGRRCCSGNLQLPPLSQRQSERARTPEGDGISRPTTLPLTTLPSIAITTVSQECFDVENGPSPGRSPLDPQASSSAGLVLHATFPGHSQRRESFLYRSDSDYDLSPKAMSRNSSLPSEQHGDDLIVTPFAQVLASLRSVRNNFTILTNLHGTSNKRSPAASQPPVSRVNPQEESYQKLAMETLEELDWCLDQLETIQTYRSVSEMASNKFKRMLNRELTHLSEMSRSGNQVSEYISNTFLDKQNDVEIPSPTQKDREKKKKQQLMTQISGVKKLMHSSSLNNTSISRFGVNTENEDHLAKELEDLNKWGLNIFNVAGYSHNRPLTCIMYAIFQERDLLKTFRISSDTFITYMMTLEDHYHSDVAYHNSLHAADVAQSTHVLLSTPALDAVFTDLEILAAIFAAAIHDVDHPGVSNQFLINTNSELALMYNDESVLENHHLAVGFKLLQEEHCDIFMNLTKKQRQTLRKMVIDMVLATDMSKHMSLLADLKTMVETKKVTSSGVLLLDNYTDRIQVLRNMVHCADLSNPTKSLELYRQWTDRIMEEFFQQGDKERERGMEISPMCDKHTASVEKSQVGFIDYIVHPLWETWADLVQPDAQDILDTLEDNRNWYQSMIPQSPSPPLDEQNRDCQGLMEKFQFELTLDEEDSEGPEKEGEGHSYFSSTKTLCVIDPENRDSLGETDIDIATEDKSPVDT
# Sequence of ATP-dependent 6-phosphofructokinase (Trypanosoma brucei brucei) (O15648 whole entry, looked up): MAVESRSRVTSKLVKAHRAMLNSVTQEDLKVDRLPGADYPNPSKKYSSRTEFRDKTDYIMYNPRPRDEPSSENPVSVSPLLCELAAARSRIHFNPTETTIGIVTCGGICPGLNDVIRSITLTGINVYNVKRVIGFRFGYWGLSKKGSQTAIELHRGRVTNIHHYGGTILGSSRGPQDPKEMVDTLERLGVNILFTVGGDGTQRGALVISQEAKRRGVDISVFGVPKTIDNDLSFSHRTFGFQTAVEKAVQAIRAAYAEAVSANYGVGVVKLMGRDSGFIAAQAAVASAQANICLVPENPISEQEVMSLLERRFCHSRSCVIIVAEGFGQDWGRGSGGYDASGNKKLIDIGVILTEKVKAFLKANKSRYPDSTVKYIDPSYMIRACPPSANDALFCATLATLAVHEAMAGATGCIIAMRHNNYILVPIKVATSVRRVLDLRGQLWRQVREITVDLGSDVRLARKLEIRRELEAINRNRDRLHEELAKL
# Sequence of Cytochrome P450 2D6 (Homo sapiens) (P10635 whole entry, looked up): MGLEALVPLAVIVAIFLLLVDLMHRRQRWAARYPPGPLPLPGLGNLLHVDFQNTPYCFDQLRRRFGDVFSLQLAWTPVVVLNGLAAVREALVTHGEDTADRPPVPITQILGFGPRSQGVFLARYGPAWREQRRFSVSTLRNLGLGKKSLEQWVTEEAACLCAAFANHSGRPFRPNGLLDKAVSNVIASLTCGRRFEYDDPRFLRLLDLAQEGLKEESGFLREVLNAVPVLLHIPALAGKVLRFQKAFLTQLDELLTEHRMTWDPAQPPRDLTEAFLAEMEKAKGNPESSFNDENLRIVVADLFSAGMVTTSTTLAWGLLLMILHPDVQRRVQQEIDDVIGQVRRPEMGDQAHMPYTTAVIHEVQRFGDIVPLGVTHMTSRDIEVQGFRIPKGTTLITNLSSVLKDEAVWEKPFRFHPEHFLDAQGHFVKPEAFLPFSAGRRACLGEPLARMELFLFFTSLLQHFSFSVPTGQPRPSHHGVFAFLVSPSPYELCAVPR
structure (smiles),measurement,setting,value
C[C@@]1(C(=O)O)CCC[C@@H]1C(=O)O,Potency,[1],> 11.4 µM
same,"activity change, negative = inhibition",[2],8.46%
same,"activity change, negative = inhibition",[3],-9.8% [at 2.29 µM]
same,"activity change, negative = inhibition",[4],5.02%
same,"activity, negative = inhibition",[5],2.41%
same,Potency,[6],> 9.22 µM
same,Potency,[7],inactive
same,Potency,[8],inactive
CC(C)C[C@@H](N)C(=O)Nc1ccc2ccccc2c1,Potency,[1],> 11.4 µM
same,"activity change, negative = inhibition",[2],9.25%
same,Potency,[3],1.58 µM (active)
same,"activity change, negative = inhibition",[4],8.34%
same,"activity, negative = inhibition",[5],-2.09%
same,Potency,[6],> 9.22 µM
same,Potency,[7],inactive
same,Potency,[8],inactive
same,Potency,[9],inactive
C[C@H]1C[C@H]2[C@H]3CCC4=CC(=O)C=C[C@@]4(C)[C@]3(F)[C@H](O)C[C@]2(C)[C@@]1(O)C(=O)COP(=O)(O)O,Potency,[1],> 11.4 µM
same,"activity change, negative = inhibition",[2],-4.3%
same,Potency,[3],inactive
same,"activity change, negative = inhibition",[4],15.9%
same,"activity, negative = inhibition",[5],-7.89%
same,Potency,[7],inactive
same,Potency,[8],inactive
O=C(Nc1cccc(Cl)c1)Nn1cnnc1,Potency,[1],> 11.4 µM
same,"activity change, negative = inhibition",[2],0.989%
same,Potency,[3],3.16 µM (active)
same,"activity change, negative = inhibition",[4],-6.38%
same,"activity, negative = inhibition",[5],-6.44%
same,Potency,[10],> 46 µM
same,Potency,[7],inactive
same,Potency,[8],inactive
same,Potency,[9],inactive
C/C(=N/O)c1ccc2cc(Br)c3ccccc3c2c1,Potency,[1],> 11.4 µM
same,"activity change, negative = inhibition",[2],15%
same,"activity change, negative = inhibition",[3],-13.6% [at 2.29 µM]
same,"activity change, negative = inhibition",[4],1.9%
same,"activity, negative = inhibition",[5],-6.91%
same,Potency,[10],> 46 µM
same,Potency,[7],inactive
same,Potency,[8],inactive
same,Potency,[11],0.0251 µM (active)
O=C(O)[C@@H](O)Cc1ccccn1,Potency,[1],> 11.4 µM
same,"activity change, negative = inhibition",[2],4.97%
same,Potency,[3],inactive
same,"activity change, negative = inhibition",[4],2.96%
same,"activity, negative = inhibition",[5],4.36%
same,Potency,[10],> 46 µM
same,Potency,[7],inactive
same,Potency,[8],inactive
same,activation,[12],0.65%
N[C@@H](Cc1ccccc1)C(=O)O,Potency,[1],> 11.4 µM
same,"activity change, negative = inhibition",[2],3.61%
same,Potency,[3],inactive
same,"activity change, negative = inhibition",[4],14.5%
same,"activity, negative = inhibition",[5],12.6%
same,Potency,[7],inactive
same,Potency,[8],inactive
same,Potency,[13],inactive
same,outcome,[14],inactive
same,"activity, negative = inhibition",[15]; parasite line A,4.49%
same,"activity, negative = inhibition",[15]; parasite line B,-0.635%
same,Potency,CP192,inactive
same,Potency,CP203,inactive
same,Potency,W2,inactive
